Experimental data from the supplement of paper PMC10477191.
± gives the standard deviation of the averaged measurements.

These molecules were tested on Drosophila ezoana antennal basiconic sensillum ab6 (assay: odor-evoked OSN spike response (post minus pre-stimulus); higher = stronger neuronal excitation). Settings: odor dilution: 10^-4.
Experimental: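 Single sensillum recordings from antennal basiconic sensilla of D. ezoana. A 500 ms pulse of odorant (10^-4 in mineral oil or DMSO) was delivered; the response is the change in action potential frequency between the 1 s pre- and post-stimulus windows (spikes/s).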
For `CCOC(=O)c1ccccc1` [ethyl benzoate], the “odor-evoked OSN spike response” value was 66.1 ± 26 spikes/s.
For `CCCCCC(=O)OCC` [ethyl hexanoate], the “odor-evoked OSN spike response” value was 52.2 ± 20 spikes/s.
In the case of `CCCCCC(C)=O` [2-heptanone], the “odor-evoked OSN spike response” value is reported as 60.9 ± 21 spikes/s.
With `CC(=O)CCC=C(C)C` [6-methyl-5-hepten-2-one] the “odor-evoked OSN spike response” value was 58.1 ± 30 spikes/s.
In the case of `CCCC(=O)OCC` [ethyl butanoate], the “odor-evoked OSN spike response” value is reported as 52.1 ± 29 spikes/s.
With `OCCc1ccccc1` [2-phenylethanol] the “odor-evoked OSN spike response” value was 53 ± 31 spikes/s.
With `C=CC(O)CCCCC` (stereo not given) [1-octen-3-ol] the “odor-evoked OSN spike response” value was 143 ± 47 spikes/s.
In the case of `CCCCCCO` [1-hexanol], the “odor-evoked OSN spike response” value is reported as 77.5 ± 29 spikes/s.
`CCCCCCCC(C)=O` [2-nonanone] was tested, and the “odor-evoked OSN spike response” value was 54.7 ± 22 spikes/s.
For `CCOC(=O)C(C)O` (stereo not given) [Ethyl lactate], the “odor-evoked OSN spike response” value was 58 ± 18 spikes/s.
In the case of `CC(=O)C(C)O` (stereo not given) [acetoin], the “odor-evoked OSN spike response” value is reported as 69.8 ± 40 spikes/s.
`CCOC(C)=O` [Ethyl acetate] was tested, and the “odor-evoked OSN spike response” value was 55.2 ± 25 spikes/s.
`COc1ccccc1O` [guaiacol] was tested, and the “odor-evoked OSN spike response” value was 123 ± 36 spikes/s.
In the case of `CCCCCOC(C)=O` [pentyl acetate], the “odor-evoked OSN spike response” value is reported as 67.9 ± 20 spikes/s.
For `CCCCCCCC(C)O` (stereo not given) [2-nonanol], the “odor-evoked OSN spike response” value was 55.7 ± 33 spikes/s.
In the case of `C/C=C/C(=O)OCC` [Ethyl crotonate], the “odor-evoked OSN spike response” value is reported as 71.1 ± 37 spikes/s.
With `CCCCC(C)O` (stereo not given) [2-hexanol] the “odor-evoked OSN spike response” value was 67.3 ± 33 spikes/s.
For `CCOC(=O)CC(C)O` (stereo not given) [Ethyl-3-hydroxybutyrate], the “odor-evoked OSN spike response” value was 93.1 ± 33 spikes/s.
With `Oc1ccccc1` [phenol] the “odor-evoked OSN spike response” value was 73 ± 38 spikes/s.
For `COC(=O)c1ccccc1O` [Methyl salicylate], the “odor-evoked OSN spike response” value was 58.3 ± 32 spikes/s.
